Laboratory results reported in the supplement of paper PMC11732987, “Enantioselective OTUD7B fragment discovery through chemoproteomics screening and high-throughput optimisation” (Communications Chemistry, 2025).

Columns and labels:
Assay in all cases: log2 ratio of Biotin-Ahx-Ub-VS probe labelling (fragment/DMSO); higher = less target engagement (more negative = stronger competition), active = hit call of the paper (q ≤ 0.05, log2 ratio ≤ -1)
Details in all cases: compound concentration: 200 uM; treatment time: 3 h
USP42 = biological target: T1, USP42 (UniProt Q9H9J4)
T1 sequence (whole entry): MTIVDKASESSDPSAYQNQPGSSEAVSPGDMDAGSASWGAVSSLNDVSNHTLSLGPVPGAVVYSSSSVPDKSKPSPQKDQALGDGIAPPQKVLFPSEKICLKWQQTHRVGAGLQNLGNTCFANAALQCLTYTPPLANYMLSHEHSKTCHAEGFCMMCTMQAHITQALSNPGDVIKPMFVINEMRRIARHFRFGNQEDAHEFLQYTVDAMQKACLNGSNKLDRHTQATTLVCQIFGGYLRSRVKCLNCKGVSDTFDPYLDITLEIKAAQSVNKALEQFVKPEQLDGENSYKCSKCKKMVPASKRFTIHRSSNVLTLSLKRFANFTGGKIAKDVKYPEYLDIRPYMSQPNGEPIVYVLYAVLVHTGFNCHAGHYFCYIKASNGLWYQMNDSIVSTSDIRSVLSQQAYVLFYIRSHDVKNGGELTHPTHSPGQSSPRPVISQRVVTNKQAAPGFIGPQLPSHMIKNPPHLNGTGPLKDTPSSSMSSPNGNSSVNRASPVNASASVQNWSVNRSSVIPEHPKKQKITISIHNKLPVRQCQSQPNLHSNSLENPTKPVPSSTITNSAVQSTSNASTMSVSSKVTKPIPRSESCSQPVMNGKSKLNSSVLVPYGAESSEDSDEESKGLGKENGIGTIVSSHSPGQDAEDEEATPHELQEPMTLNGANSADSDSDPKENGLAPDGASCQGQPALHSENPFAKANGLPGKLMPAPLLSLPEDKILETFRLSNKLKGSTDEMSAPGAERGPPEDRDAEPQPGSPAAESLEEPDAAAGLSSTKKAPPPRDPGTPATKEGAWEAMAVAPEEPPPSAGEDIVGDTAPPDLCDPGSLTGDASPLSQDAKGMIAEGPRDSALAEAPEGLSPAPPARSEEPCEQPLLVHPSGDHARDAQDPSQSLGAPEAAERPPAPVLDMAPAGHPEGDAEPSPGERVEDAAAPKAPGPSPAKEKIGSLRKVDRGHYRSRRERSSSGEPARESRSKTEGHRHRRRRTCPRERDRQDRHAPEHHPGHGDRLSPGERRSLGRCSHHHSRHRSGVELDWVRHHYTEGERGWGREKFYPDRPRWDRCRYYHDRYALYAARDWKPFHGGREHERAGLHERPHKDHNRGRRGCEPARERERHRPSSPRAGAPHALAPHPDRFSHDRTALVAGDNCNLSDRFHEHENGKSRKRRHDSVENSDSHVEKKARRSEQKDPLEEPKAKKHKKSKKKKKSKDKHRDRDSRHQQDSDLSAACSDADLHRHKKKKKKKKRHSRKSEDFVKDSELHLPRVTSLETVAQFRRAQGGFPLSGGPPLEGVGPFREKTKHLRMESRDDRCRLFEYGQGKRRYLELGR
Outline: (§1)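 HEK293T lysate (495 µg per sample, in Tris/CHAPS/IGEPAL buffer with protease inhibitors) was exposed in triplicate for 3 h to fragment at 200 µM or to vehicle, then to Biotin-Ahx-Ub-VS at 0.5 µM final for 1 h. Labelled DUBs were enriched on NeutrAvidin, digested with LysC and trypsin, and analysed by diaPASEF LC-MS/MS. Spectronaut label-free quantities were normalised to the global median, and values are average log2 ratios of fragment over vehicle from an unpaired t-test. Only proteins with ≥2 unique peptides were used.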

USP46 = USP46 (UniProt P62068)
Sequence of USP46 (P62068 whole entry): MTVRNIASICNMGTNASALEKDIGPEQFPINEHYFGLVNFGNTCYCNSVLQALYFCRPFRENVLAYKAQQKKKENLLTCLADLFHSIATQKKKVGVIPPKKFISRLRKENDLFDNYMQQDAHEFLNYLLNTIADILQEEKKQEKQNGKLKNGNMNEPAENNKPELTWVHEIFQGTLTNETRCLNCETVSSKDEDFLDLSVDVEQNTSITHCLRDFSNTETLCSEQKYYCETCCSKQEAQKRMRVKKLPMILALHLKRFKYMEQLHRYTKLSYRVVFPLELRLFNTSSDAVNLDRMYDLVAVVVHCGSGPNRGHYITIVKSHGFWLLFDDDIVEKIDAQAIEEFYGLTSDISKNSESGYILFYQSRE
Outline: as §1

USP47 = biological target: T2, USP47 (UniProt Q96K76)
T2 sequence (whole entry): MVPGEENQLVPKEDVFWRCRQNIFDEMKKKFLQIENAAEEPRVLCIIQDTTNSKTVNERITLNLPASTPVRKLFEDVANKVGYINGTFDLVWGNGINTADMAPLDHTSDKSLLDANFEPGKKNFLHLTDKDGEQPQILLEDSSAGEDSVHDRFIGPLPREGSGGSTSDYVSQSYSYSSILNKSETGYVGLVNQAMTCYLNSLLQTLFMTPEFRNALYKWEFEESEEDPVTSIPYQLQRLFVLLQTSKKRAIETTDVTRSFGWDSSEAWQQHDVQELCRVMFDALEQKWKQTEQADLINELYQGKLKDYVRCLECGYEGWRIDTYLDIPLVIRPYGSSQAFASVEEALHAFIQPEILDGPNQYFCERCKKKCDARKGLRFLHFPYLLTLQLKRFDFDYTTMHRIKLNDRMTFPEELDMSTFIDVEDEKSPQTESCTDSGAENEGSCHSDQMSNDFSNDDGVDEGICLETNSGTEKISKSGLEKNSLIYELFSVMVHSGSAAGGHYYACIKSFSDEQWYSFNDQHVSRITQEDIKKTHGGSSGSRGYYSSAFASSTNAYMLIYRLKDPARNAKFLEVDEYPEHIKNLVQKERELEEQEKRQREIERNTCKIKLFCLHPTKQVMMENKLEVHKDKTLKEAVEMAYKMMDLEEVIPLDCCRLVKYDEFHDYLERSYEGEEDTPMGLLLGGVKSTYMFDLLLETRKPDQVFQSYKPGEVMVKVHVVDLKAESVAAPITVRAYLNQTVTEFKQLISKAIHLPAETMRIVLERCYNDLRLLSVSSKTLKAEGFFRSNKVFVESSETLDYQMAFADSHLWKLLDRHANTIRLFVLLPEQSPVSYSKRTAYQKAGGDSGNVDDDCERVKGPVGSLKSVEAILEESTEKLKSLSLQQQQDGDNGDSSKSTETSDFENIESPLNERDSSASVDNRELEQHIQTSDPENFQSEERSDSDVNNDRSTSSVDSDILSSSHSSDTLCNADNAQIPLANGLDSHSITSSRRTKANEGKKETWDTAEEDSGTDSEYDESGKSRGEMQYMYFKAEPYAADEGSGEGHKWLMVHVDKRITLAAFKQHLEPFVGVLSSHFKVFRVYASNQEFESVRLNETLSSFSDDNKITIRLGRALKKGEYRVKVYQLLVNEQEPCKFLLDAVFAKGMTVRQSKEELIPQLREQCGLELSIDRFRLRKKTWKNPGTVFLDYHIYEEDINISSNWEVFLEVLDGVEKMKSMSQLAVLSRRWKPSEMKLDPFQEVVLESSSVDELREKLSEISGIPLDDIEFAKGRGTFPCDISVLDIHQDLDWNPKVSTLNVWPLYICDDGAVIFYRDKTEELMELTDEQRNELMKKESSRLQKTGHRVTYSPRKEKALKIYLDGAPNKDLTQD
Outline: as §1

USP48 = biological target: T3, USP48 (UniProt Q86UV5)
T3 sequence (whole entry): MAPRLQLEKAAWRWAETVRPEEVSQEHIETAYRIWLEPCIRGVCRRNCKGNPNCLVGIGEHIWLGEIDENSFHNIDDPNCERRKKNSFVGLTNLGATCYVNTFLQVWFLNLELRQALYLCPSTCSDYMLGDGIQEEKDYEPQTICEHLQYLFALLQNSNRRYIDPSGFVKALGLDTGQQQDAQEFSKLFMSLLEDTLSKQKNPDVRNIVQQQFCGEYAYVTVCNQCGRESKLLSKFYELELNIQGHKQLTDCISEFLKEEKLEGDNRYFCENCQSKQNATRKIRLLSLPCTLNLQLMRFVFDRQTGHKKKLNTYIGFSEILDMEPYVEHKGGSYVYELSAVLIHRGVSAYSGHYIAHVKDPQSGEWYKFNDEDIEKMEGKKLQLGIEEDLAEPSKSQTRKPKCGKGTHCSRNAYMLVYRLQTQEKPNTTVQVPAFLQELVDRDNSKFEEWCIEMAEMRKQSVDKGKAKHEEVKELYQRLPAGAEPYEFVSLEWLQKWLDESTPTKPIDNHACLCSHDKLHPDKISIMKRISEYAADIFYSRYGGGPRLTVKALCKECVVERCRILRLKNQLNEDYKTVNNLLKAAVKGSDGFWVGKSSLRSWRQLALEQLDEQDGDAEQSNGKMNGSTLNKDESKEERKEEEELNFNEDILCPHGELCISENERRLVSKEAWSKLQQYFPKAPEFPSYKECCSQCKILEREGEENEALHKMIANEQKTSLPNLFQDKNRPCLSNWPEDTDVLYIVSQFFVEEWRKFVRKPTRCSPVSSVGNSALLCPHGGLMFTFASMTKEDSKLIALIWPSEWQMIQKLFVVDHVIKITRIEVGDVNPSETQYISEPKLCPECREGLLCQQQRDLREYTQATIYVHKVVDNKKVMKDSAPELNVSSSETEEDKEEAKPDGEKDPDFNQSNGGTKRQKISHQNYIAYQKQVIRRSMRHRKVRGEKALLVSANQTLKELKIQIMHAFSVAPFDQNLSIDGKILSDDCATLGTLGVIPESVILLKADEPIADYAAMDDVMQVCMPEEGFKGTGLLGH
Outline: as §1

USP5 = biological target: T4, USP5 (UniProt P45974)
T4 sequence (whole entry): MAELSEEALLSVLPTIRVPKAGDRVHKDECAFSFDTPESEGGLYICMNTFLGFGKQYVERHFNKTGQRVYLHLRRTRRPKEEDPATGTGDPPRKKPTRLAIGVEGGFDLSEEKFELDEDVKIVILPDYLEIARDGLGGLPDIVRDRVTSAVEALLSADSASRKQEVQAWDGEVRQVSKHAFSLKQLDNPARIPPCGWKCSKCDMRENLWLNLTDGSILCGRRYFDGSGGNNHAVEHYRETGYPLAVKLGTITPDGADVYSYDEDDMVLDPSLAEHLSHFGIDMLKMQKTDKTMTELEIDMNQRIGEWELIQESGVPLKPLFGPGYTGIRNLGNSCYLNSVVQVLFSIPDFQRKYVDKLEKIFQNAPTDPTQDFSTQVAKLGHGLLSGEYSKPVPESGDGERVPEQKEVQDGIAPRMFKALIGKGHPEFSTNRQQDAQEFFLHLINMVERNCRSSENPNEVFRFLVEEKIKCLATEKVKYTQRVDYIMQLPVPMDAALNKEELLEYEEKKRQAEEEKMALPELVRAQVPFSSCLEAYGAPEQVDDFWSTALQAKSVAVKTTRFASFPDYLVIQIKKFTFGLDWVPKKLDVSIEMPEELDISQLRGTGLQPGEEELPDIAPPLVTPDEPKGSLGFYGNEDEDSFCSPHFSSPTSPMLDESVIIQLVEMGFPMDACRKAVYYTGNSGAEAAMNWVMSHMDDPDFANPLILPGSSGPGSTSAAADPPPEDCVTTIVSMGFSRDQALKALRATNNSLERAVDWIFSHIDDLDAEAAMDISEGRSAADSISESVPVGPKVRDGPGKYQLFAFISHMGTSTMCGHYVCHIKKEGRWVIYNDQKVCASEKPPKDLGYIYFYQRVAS
Outline: as §1

USP54 = USP54 (UniProt Q70EL1)
Sequence of USP54 (Q70EL1 whole entry): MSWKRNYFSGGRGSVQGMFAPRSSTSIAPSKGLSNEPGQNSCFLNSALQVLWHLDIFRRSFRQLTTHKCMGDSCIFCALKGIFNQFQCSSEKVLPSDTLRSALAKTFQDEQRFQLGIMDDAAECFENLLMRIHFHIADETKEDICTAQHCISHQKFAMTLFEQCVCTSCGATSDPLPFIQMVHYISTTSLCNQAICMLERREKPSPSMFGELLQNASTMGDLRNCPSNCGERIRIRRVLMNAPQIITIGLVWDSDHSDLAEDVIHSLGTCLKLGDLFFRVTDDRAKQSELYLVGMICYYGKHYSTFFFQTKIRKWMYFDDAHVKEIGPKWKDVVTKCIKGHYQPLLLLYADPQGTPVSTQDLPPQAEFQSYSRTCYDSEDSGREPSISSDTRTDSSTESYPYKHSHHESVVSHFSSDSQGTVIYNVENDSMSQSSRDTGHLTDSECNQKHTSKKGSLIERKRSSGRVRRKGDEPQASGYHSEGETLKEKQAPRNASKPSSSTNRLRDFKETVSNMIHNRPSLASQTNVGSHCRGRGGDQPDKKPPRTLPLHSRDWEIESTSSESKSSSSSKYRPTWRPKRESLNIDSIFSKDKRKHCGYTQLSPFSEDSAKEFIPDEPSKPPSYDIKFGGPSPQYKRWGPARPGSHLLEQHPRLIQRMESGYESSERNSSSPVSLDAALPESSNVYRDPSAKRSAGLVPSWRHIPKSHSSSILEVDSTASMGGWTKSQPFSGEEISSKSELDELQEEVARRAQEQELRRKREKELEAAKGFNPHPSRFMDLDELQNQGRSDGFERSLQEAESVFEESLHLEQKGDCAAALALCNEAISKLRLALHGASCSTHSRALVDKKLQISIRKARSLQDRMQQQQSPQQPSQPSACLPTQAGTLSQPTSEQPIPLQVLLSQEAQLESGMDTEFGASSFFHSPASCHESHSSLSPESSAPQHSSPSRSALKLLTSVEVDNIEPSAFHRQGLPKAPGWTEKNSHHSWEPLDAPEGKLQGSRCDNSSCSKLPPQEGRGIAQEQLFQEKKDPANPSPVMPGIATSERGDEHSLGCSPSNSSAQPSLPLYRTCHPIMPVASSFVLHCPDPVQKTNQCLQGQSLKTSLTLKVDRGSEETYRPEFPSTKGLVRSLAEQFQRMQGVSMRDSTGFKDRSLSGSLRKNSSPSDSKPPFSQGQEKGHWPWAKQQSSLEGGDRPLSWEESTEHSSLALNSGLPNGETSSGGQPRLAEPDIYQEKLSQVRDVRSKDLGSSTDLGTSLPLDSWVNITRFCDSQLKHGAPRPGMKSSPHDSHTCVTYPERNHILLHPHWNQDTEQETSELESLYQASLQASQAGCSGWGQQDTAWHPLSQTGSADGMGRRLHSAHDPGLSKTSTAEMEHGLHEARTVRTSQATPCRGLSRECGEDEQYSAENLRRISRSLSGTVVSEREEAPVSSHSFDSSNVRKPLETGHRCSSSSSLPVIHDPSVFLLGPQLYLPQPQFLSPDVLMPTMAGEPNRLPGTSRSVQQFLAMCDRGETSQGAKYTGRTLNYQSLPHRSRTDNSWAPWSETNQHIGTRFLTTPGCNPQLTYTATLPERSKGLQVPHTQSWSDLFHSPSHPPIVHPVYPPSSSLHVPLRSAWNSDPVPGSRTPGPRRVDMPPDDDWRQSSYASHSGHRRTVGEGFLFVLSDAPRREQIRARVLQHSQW
Outline: as §1

USP7 = USP7 (UniProt Q93009)
Sequence of USP7 (Q93009 whole entry, looked up): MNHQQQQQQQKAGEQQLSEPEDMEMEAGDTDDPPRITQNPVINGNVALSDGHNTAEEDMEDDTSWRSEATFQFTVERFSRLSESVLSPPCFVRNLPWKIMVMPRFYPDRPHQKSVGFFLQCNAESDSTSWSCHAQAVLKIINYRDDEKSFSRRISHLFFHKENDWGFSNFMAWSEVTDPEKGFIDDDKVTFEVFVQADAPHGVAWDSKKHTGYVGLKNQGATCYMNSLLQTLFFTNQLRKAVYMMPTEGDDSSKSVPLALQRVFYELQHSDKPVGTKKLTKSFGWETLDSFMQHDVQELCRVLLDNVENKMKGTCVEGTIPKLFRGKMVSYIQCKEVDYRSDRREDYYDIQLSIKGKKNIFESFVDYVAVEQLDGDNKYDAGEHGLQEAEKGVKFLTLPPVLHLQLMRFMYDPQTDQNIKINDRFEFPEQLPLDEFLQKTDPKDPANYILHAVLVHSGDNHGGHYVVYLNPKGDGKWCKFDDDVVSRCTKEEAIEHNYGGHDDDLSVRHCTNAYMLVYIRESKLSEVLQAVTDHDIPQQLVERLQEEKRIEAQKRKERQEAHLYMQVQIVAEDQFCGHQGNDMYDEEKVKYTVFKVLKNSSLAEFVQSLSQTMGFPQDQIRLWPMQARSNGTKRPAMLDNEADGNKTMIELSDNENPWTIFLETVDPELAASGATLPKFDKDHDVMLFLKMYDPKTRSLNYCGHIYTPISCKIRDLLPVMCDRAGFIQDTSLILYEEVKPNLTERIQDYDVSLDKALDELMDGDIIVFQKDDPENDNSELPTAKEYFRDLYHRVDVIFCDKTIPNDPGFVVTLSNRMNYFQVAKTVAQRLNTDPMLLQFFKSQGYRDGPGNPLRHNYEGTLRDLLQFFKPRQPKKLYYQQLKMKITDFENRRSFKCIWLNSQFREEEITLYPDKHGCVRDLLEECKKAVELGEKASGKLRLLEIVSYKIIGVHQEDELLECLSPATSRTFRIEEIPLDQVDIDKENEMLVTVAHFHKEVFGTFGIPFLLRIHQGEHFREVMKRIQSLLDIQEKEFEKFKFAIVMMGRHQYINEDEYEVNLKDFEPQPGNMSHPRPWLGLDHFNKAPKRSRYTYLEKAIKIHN
Outline: as §1

USP8 = biological target: T5, USP8 (UniProt P40818)
T5 sequence (whole entry): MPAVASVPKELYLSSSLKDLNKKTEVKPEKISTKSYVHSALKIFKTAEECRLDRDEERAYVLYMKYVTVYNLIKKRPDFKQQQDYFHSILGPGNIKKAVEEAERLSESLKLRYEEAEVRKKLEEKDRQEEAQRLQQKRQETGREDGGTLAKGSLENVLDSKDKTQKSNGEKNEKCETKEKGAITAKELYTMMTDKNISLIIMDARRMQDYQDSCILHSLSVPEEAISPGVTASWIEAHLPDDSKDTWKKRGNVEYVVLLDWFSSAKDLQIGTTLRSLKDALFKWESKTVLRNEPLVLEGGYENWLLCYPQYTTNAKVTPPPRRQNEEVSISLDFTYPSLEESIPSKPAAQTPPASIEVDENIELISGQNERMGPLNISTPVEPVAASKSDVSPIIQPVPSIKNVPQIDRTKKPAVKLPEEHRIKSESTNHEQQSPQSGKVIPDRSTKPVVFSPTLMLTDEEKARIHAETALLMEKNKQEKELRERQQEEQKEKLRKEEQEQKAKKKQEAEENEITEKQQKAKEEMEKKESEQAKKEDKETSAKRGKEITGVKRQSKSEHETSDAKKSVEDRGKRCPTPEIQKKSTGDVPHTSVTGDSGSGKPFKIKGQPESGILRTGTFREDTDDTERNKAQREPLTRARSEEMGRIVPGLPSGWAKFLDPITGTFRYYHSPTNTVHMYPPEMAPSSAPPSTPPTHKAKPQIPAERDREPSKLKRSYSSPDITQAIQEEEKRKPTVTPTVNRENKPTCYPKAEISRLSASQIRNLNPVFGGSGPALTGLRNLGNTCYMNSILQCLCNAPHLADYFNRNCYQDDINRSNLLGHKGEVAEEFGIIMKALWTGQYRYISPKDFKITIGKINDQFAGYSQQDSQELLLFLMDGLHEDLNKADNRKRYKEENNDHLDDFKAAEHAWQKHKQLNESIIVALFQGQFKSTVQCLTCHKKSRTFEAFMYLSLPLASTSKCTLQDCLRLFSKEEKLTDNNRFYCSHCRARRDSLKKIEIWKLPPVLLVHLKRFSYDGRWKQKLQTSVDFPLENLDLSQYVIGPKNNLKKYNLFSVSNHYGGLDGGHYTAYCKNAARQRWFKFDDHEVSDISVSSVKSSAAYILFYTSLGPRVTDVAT
Outline: as §1

USP9X = USP9X (UniProt Q93008)
Outline: as §1

UniProt O00487 = biological target: UniProt O00487
Sequence of UniProt O00487 (O00487 whole entry): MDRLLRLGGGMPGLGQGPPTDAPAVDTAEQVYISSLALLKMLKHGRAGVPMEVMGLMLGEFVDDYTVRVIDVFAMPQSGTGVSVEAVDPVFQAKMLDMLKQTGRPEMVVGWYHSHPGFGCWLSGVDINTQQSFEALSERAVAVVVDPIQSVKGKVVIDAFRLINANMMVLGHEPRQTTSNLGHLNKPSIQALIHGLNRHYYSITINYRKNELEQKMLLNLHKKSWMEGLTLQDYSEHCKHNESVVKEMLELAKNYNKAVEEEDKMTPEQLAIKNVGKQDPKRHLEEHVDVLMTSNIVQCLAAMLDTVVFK
Outline: as §1

Measured: log2 ratio of Biotin-Ahx-Ub-VS probe labelling

O=C(CCl)N1CCN2C(=O)CCC2C1 (stereo not given)
inactive: USP42 -0.359 | USP46 0.247 | USP47 -0.0244 | USP48 -0.154 | USP5 0.153 | USP54 0.776 | USP7 -0.0819 | USP8 -0.376 | USP9X -0.098 | UniProt O00487 -0.0865
